The nature of test [1]: reducers of endogenous Her2 protein level, primary screen, SKBR3 breast tumor cells, AlphaScreen, ATP viability (AID 461).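 As to Her2 level: lower value means less Her2 protein in the cells.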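 As to viability: percent of carrier control wells set as 100% viability.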 The conditions noted are these: 18-24 h, measured here: SKBR3 viability, ATP luminescence, at 10 µM.
For test [2], the target named is Receptor tyrosine-protein kinase erbB-2 (Homo sapiens) (UniProt P04626). The test is described as above. The following applies: 18-24 h, at 10 µM, stronger effect = lower value.
A short description of test [3]: SK-BR-3 cell growth inhibitors, pilot screen, 24 h, human (AID 572;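 active = viability at or below 10% of carrier control in both of two separate runs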;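 also: compound exposure lasted between 18 and 24 h rather than exactly 24 h; 100% = carrier-treated control wells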). The conditions noted are these: SK-BR-3 viability, CellTiter-Glo luminescence, at 10 µM, stronger effect = lower value.
Test [4] in a line: HUVEC growth inhibition – cell-based, human, primary screen (AID 575;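 active = viability at or below 30% in both replicate assays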;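 also: 100% = median of untreated cell wells with 0.1% DMSO on each plate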). The conditions noted are these: HUVEC proliferation, CellTiter-Glo luminescence, 72 h; at 10 µM; stronger effect = lower value.
The nature of test [5]: growth inhibitors of H69AR lung tumor, primary screen, human, duplicate replicates (AID 580;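 active = viability at or under a set limit in both replicates, limit being median viability minus 3 SD, cut at about 48% in these data, passing the limit was not always enough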;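 also: 100% = mean luminescence of untreated wells and 0% = no signal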). The following applies: H69AR lung tumor cells viability, ATP luminescence, 72 h; at 10 µM; stronger effect = lower value.
A short description of test [6]: reversal of MRP1-mediated doxorubicin resistance, pilot screen, H69AR cells, doxorubicin co-treatment (AID 601;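 active = viability loss from added drug above about 55%, and viability with drug at most 40%, in both replicates, limit read from the data, passing the limit was not always enough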). The conditions noted are these: CellTiter-Glo, 72 h, at 10 µM; for differential viability (reversal): stronger effect = higher value.
Test [7] in a line: 384-well plate pilot, post-Golgi transport modulator project, inhibition of yeast transport mutant growth (AID 636; in the data active = inhibition above about 31%). The following applies: absorbance 615 nm, about 18 h, stronger effect = higher value.
The nature of test [8]: growth suppression of yeast trafficking mutant, preliminary HTS, modulators of trafficking downstream of Golgi apparatus project, 1536-format plate, OD 615 nm (AID 637; in the data active = inhibition above about 30%). The conditions noted are these: yeast transport mutant growth, absorbance 615 nm, 18 h; stronger effect = higher value.
Test [9] is described as follows: OD615 S. cerevisiae growth inhibition, permissive medium, pilot counter-assay, permissive growth control for S. cerevisiae lifespan shortening project (AID 705;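 active = growth inhibition above 25% in both replicates, a cutoff set 3 SD above the mean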). The conditions noted are these: OD615, 24 h, at 10 µM, stronger effect = higher value.
Test [10] can be described thus: Restrictive medium S. cerevisiae growth inhibition, OD615, pilot screen of yeast lifespan reduction project, restrictive growth control (AID 706;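 active = growth inhibition above a set limit, 3 SD over mean compound inhibition, in both replicates, cut at about 43% in these data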;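 also: modified DeaD lifespan yeast strain shifted to restrictive glucose medium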). The conditions noted are these: OD615, 48 h, at 10 µM, stronger effect = higher value.
Test [11] is described as follows: viability gain of MRP-1-high H69AR cells under doxorubicin, pilot screen, MRP-1 activator project, CellTiter-Glo, duplicate (AID 807;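 active = viability increase at or above a cutoff of the median across tested compounds plus 3 SD, cut at about 8.5% in these data, passing the limit was not always enough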;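 also: compound pretreatment 18-22 h then 72 h combined with doxorubicin; 0% = doxorubicin alone and 100% = vehicle without doxorubicin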). The following applies: H69AR viability with doxorubicin, CellTiter-Glo luminescence; at 10 µM; stronger effect = higher value.
Test [12] is described as follows: growth suppression of beta-catenin knockout HCT116, pilot screen, human colon tumor cells (AID 823;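 active = cell viability at or below a set limit in both duplicate runs, the limit being the all-compound median minus 4 SD, cut at about 23% in these data, passing the limit was not always enough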;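 also: 0% = wells killed by 20 µM Hyamine and 100% = untreated DMSO cell wells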). The following applies: CellTiter-Glo, 60 h, at 10 µM, stronger effect = lower value.
Test [13] can be described thus: growth suppression of PTEN-deleted HCT116, pilot screen, cell-based, HCT116 clonal line, CellTiter-Glo (AID 824;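 active = viability at or below 27.92% in each of two runs, the all-compound median minus 4 SD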;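 also: 0% = 20 µM Hyamine control and 100% = vehicle cell control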). The conditions noted are these: 60 h, at 10 µM, stronger effect = lower value.
The nature of test [14]: inhibitors of the yeast RAM network, pilot screen, dse1pr::URA3 reporter, 5-FOA selection (AID 869;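 active = inhibition over a set limit, the all-compound mean plus 3 SD, in both replicate runs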;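 also: 0% = DMSO wells with no growth and 100% = 10 µM 1-NA-PP1 with full growth; RAM network block rescues cells from 5-FOA so hits raise OD615 growth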). The conditions noted are these: S. cerevisiae dse1pr::URA3 5-FOA growth, OD615, 2 d; at 10 µM; stronger effect = higher value; strain carries analog-sensitive mutant Cbk1 kinase.
Test [15] in a line: RAM signaling pathway blockade in yeast – S. cerevisiae, Pdr1DBD-CYC8 efflux-inhibited sensitized strain, primary screen (AID 1298;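 active = RAM network inhibition above 8.4% in each of two replicates, 3 SD over the compound average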;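 also: 0% = DMSO untreated cells without growth and 100% = 10 µM 1-NA-PP1 full growth; higher means more yeast growth rescued from 5-FOA killing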). The following applies: S. cerevisiae cbk1-as DSE1-URA3 strain, 5-FOA growth OD615, 2 d; at 50 µM; stronger effect = higher value.
Setting [16] is: H69AR cells + 2 uM doxorubicin, measured here: viability with 2 uM doxorubicin, stronger effect = lower value.
The mark [17] stands for this setting: H69AR cells, compound alone cytotoxicity.

Results on 5 molecules are retold here after PubChem BioAssay.

Records with an inconclusive call do not appear. The source made the active and inactive calls.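 The calls were made as follows, unless noted: active = Her2 level under about 52% in both replicate screens, with viability over 70% of control (limit read from the data); inconclusive = Her2 under the limit in one screen only, or viability under 70%; inactive = Her2 level above the set limit.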

Sequence of Receptor tyrosine-protein kinase erbB-2 (Homo sapiens) (P04626 whole entry, looked up): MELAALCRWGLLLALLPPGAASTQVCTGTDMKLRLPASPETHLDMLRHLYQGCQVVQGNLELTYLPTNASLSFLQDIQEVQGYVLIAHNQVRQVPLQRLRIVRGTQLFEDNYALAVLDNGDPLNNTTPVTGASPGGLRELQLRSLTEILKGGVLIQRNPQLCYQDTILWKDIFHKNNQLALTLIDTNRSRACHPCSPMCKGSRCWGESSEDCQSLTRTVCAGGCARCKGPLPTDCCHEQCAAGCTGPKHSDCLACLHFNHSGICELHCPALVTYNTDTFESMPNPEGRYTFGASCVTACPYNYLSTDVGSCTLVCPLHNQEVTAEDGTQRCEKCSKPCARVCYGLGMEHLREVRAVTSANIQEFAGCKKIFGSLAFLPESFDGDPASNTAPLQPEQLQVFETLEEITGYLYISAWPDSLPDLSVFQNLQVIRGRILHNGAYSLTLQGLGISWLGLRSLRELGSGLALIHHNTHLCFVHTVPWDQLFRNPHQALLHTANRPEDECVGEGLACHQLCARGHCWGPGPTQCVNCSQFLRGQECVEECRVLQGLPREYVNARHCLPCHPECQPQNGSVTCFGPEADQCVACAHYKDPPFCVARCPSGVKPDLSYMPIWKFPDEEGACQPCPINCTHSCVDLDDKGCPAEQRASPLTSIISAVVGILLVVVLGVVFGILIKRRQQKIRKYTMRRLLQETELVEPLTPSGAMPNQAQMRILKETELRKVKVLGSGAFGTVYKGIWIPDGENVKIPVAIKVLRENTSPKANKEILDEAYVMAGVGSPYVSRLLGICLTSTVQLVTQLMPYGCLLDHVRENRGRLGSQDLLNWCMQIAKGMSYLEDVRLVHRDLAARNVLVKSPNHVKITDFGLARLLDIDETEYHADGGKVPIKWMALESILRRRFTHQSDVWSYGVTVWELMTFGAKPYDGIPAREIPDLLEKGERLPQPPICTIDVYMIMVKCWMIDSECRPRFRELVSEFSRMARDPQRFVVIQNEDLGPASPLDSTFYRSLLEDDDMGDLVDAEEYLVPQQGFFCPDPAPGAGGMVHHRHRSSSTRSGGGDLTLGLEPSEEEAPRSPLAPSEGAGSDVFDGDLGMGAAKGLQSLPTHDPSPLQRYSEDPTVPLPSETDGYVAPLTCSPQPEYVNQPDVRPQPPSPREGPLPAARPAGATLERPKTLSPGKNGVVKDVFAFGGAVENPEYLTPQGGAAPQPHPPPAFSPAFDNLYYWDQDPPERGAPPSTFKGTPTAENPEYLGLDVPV

Regarding `N#CCCN(Cc1cccnc1)C(=O)Nc1ccc(Cl)c(Cl)c1`, the viability in [1] was 118%; in test [3], 118% (inactive); in test [4], 94.6% (inactive); in test [5], 91.2% (inactive); in test [6] (setting [16]), 81.4%; in [6] (setting [17]), 91.2%. For the same molecule, the viability was 95.3% (inactive) in test [12] and 102% (inactive) in [13]. For the same molecule, the Her2 level in test [2] was 94% (inactive). Moreover, the differential viability (reversal) in test [6] (H69AR cells + 2 uM doxorubicin) was 9.8% (inactive). Besides, the inhibition in [7] is 0.13% (inactive); in test [8], 3.28% (inactive); in test [14], 0.065% (inactive). Moreover, the growth inhibition was -13.1% (inactive) in [9] and -14.9% (inactive) in test [10]. Moreover, the viability increase in [11] is 0.83% (inactive). For the same molecule, the RAM network inhibition in test [15] was 4.53% (inactive).

As for `CCOC(=O)Cn1c(CCC(=O)O)ccc1-c1ccc(F)cc1`, the viability in test [1] is 99%; in [3] it was 99% (inactive); in test [4], 106% (inactive); in [5] it was 84.3% (inactive); in [6] (setting [16]), 92.6%; in test [6] (setting [17]), 84.3%. Besides, the viability was 102% (inactive) in test [12] and 101% (inactive) in [13]. For the same molecule, the Her2 level in test [2] was 101% (inactive). Also, in test [6] (H69AR cells + 2 uM doxorubicin), the differential viability (reversal) was -8.34% (inactive). The inhibition in test [7] was -5.6% (inactive); in [8], 3.33% (inactive); in test [14] it was 0.72% (inactive). Moreover, the growth inhibition is -9.79% (inactive) in [9] and -2.42% (inactive) in test [10]. Besides, in test [11], the viability increase is -2.3% (inactive). Moreover, in [15], the RAM network inhibition is 2.74% (inactive).

As for `COC(=O)c1sc(NC(=O)COc2ccccc2OC)nc1C`, the viability in test [1] was 99.5%; in test [3] it was 99.5% (inactive); in test [4], 99.8% (inactive); in test [5], 95.1% (inactive); in [6] (setting [16]), 83.5%; in test [6] (setting [17]), 95.1%. In addition, the viability in test [12] is 102% (inactive); in test [13], 101% (inactive). For the same molecule, the Her2 level in [2] was 90% (inactive). Further, in test [6] (H69AR cells + 2 uM doxorubicin), the differential viability (reversal) was 11.6% (inactive). Besides, the figures for the inhibition in [7], in test [8] and in test [14] were -6.22% (inactive), -4% (inactive) and 1.06% (inactive), respectively. Moreover, the values for the growth inhibition in test [9] and in [10] were -1.71% (inactive) and -0.995% (inactive), respectively. For the same molecule, in test [11], the viability increase is -1.51% (inactive). Also, the RAM network inhibition in test [15] was 9% (inactive).

`COc1ccc(N2CCN(C(=O)C(C)(C)Oc3ccc(Cl)cc3)CC2)cc1`: the viability in test [1] was 85%; in test [3], 85% (inactive); in test [4], 76.9% (inactive); in test [5] it was 68.4% (inactive); in [6] (setting [16]), 78.6%; in [6] (setting [17]), 68.4%. Also, the viability in [12] is 74.4% (inactive); in test [13] it was 71.7% (inactive). Besides, the Her2 level in [2] is 91.5% (inactive). Further, the differential viability (reversal) in test [6] (H69AR cells + 2 uM doxorubicin) is -10.2% (inactive). Further, the inhibition was -1.07% (inactive) in test [7], -2.83% (inactive) in test [8] and 1.45% (inactive) in test [14]. Besides, the growth inhibition in test [9] was -6.29% (inactive); in test [10] it was 5.29% (inactive). Also, the viability increase in test [11] is -4.56% (inactive). The RAM network inhibition in test [15] was 9.33% (inactive).

As for `CCCCCn1c(=O)[nH]c2cc(C(=O)NCCN3CCOCC3)ccc2c1=O`, the viability in test [1] is 99.5%; in test [3] it was 99.5% (inactive); in [4], 114% (inactive); in test [5], 105% (inactive); in test [6] (setting [16]), 88.5%; in test [6] (setting [17]), 105%. Further, the values for the viability in test [12] and in test [13] were 92.5% (inactive) and 87.9% (inactive), respectively. Besides, the Her2 level in test [2] was 88% (inactive). The differential viability (reversal) in test [6] (H69AR cells + 2 uM doxorubicin) was 16.1% (inactive). Further, the inhibition in test [7] was -7.03% (inactive); in [8], 0.33% (inactive); in test [14], 1.83% (inactive). The results for the growth inhibition in test [9] and in [10] were -26.4% (inactive) and -10.6% (inactive), respectively. Besides, the viability increase in [11] is -0.3% (inactive). For the same molecule, in test [15], the RAM network inhibition is 5.23% (inactive).
